CHT allo act: allosteric activators of human choline transporter CHT. 0.49% of 310,000 active. AID 488977. B-score at 10 µM. CHT-expressing cells, membrane potential dye, choline EC20; active compounds read high; LV-AA mutant CHT in HEK293 cells;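 active means initial fluorescence not abnormally high and integrated response B-score, plate-corrected, over 3 SD above library mean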
Target sequence (Q9GZV3 whole entry, looked up): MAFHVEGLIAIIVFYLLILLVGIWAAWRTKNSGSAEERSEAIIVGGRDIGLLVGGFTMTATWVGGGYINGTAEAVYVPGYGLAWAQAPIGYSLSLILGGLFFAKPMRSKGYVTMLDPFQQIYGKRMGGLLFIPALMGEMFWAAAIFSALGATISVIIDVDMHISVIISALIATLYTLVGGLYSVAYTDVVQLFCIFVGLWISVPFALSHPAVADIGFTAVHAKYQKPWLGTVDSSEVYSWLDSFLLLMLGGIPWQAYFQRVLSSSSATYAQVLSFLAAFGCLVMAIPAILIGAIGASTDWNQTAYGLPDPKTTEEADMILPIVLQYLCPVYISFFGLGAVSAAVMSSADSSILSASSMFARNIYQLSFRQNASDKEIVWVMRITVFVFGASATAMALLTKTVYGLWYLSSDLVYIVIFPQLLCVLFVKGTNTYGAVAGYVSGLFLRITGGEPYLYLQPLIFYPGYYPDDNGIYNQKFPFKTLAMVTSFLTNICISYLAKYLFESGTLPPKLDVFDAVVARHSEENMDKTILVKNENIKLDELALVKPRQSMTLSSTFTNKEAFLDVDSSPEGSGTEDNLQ
CHT inh: inhibits the human high affinity choline transporter; Q9GZV3; CHT-expressing cells, membrane potential dye, choline response; active compounds read low; B-score at 10 µM; 0.86% of 310,000 active; AID 488975;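 active means B-score over 3 SD under the library average, and starting fluorescence ratio not unusually high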;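 further: choline stimulus applied at its EC90 after an EC20 pre-addition; B-score computed on integrated fluorescence ratio after choline addition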
ANO1 block: blocks the mouse calcium-activated chloride channel TMEM16A. Q8BHY3. AID 588511. 1.2% of 310,000 active. HEK293 TMEM16A/YFP iodide influx fluorescence, ionomycin. normalized B-score (activity score, 25-100; higher = stronger inhibition) at 10 µM;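 active means ratio plate-corrected score three or more library SD toward inhibition, starting fluorescence score within five deviations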;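 further: score derived from kinetic fluorescence span divided by baseline fluorescence per well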
TMEM16A act: activators or potentiators of mouse TMEM16A chloride channel. Q8BHY3. HEK293 TMEM16A/YFP-H148Q/I152L, iodide quench fluorescence; active compounds read low. B-score at 10 µM. 0.3% of 340,000 active;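 active means fluorescence-ratio B-score plate-corrected deviation score at least 3 library SD below zero, with starting fluorescence score within 5 deviations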;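 further: channel opened by trigger with iodide after compound preincubation; score built on the fluorescence ratio of max minus min over baseline; more negative score means more quench and so TMEM16A activation or potentiation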
CHT act confirm: human CHT activation, confirmatory screen; CHT-expressing cells, membrane potential dye fluorescence (FDSS); % of choline EC20–EC90 response window; HEK293 expressing CHT LV-AA mutant; choline added at its EC20; 91% of 2,500 active; shares compounds with CHT allo act; activation, % at 10 µM;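 active means primary screen active, with duplicate mean activation above negative control mean plus 3 SD, cut at about 11% in these data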
HEK293 MP dye: CHT activator counter-screen hit in parental HEK293 cells; AID 623908; 62% of 2,500 active; ratio readout change at 10 µM, hits read low; shares compounds with CHT allo act; membrane potential dye fluorescence (FDSS); measured after EC20 choline addition;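 active means duplicate-averaged ratio beyond 3 SD from buffer wells, up or down, though filed actives are nearly all decreases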
Each line names hits and unclear results; the compound was inactive in the other large screens (follow-up assays come after a bar, where shown). This is a sample that favours compounds with a hit; in the whole collection about 2.4% have one here.

CCOC(=O)N1CCN(C(=O)CSc2ccc3nnc(-c4ccccn4)n3n2)CC1	none
CCC(=O)c1ccc2c(c1)N(CCCN(C)C)c1ccccc1S2	CHT allo act 9.1 | CHT act confirm 29 | HEK293 MP dye -45
Cc1nc2ccc(NC(=O)C3=NN(C)C(=O)CC3)cc2s1	none (no result: CHT allo act, CHT inh, ANO1 block)
CCN1CCCC(Sc2nc3c([nH]2)c(=S)n(C)c(=O)n3C)C1 (stereo unspecified)	none | CHT act confirm 29.0 | HEK293 MP dye -25.7
Cc1ccccc1Nc1nc(N)nc(CSc2n[nH]c(N)n2)n1	none
Cc1ccc(NC(=O)[C@H](C)NC(=O)C2CCN(C(=O)[C@@H](NC(=O)OC(C)(C)C)C(C)C)CC2)cc1	none
O=[N+]([O-])c1cccc(-c2nc(-c3ccncc3)no2)c1	CHT allo act 7.1 | CHT act confirm 44 | HEK293 MP dye -43
O=C(OCn1nnc2ccccc2c1=O)c1ccc(S(=O)(=O)N2CCOCC2)cc1	none
COc1cc2c(cc1OC)C(c1cccs1)N(C(=S)NC(C)C)CC2 (stereo unspecified)	CHT allo act 8.7 | CHT act confirm 14 | HEK293 MP dye inactive
Cc1ccccc1SCC(=O)Nc1cc(C(F)(F)F)ccc1N1CCOCC1	ANO1 block 100 | CHT act confirm 36.2 | HEK293 MP dye inactive
COC(=O)C(CCCCNC(=O)c1ccc([N+](=O)[O-])cc1)NC(=O)c1ccc([N+](=O)[O-])cc1 (stereo unspecified)	none
COc1cccc2cc(C(=O)OC3CCN(C)CC3)c(=O)oc12	CHT allo act 6.7 | CHT act confirm 43 | HEK293 MP dye -38
COc1ccc(Nc2nccc3c2ncn3C)cc1	none | CHT act confirm 60.8 | HEK293 MP dye -56.5
Cc1ccc(N=C(NOCc2ccc(Cl)cc2Cl)c2nonc2N)c(C)c1	CHT allo act 8.8 | CHT act confirm 28 | HEK293 MP dye inactive
CCOc1ccc(N2CCc3c(C)nc(SC)nc32)cc1	none
CCOP(=O)(OCC)C(NCc1ccccc1)c1ccc(Br)cc1 (stereo unspecified)	none | CHT act confirm 29.3 | HEK293 MP dye inactive
Cc1ccc(CNC(=O)C(=O)NCCC2CCCCN2S(=O)(=O)c2ccccc2)cc1 (stereo unspecified)	CHT allo act 8.53 | CHT act confirm inactive | HEK293 MP dye inactive
CCN(c1ccc(NC(=O)COC(=O)CCC(=O)c2ccc(F)cc2)cc1)C(C)C	none
Cc1c(C(=O)Nc2ccncc2)sc2nc(-c3ccccc3)cn12	none | CHT act confirm 30.4 | HEK293 MP dye -32.4
CCOC(=O)c1cnc2c(c(C)nn2C)c1Oc1ccc(Cl)cc1	CHT allo act 6.39 | CHT act confirm 27.0 | HEK293 MP dye inactive
CC1COc2c(N3CCN(C)CC3)c(F)cc3c(=O)c(C(=O)O)cn1c23 (stereo unspecified)	CHT allo act 8.7 | CHT act confirm 44 | HEK293 MP dye -44
Fc1ccccc1CNc1ncnc2sccc12	none
CCN(Cc1ccccc1)C(=O)c1nn(-c2ccc(OC)cc2)c(=O)c2c1c1ccccc1n2C	none | CHT act confirm 46 | HEK293 MP dye inactive
CCCC[n+]1c(C)sc2cc(OC)ccc21	none
Cc1nn(S(=O)(=O)c2ccccc2)c(C)c1Sc1ccc([N+](=O)[O-])cc1	CHT allo act 8, ANO1 block 25 | CHT act confirm 29 | HEK293 MP dye inactive
CCCC[N+](CC#CCO)(CC#Cc1ccccc1)CCCC	CHT allo act 10.5 | CHT act confirm 73.8 | HEK293 MP dye inactive
COCc1nc2ccccc2n1Cc1cccc(C)c1	none
CC(C)=CC(=O)N1CCC(n2nccc2NC(=O)CCc2ccccc2)CC1	none
NC(=O)C1=C[C@H](c2ccc(Br)cc2)C[C@H](OCc2ccc(CO)cc2)O1	none
CC1(C(=O)c2ccccc2)C2c3c(ccc4ccccc34)OC(=O)C21C(=O)N1CCOCC1 (stereo unspecified)	CHT allo act 7.3 | CHT act confirm 16 | HEK293 MP dye inactive
CCC(C)(C)n1nnnc1C(c1cc(OC)ccc1OC)N1CCN(Cc2ccccc2)CC1 (stereo unspecified)	CHT allo act 7.6 | CHT act confirm 35 | HEK293 MP dye inactive
Cc1ccccc1OCC(O)CNC1CCC(NCC(O)COc2ccccc2C)CC1 (stereo unspecified)	none | CHT act confirm 21.3 | HEK293 MP dye inactive
Cc1cc(N2CCN(C(=O)Nc3ccccc3C#N)CC2)c2ccccc2n1	none | CHT act confirm 56 | HEK293 MP dye -82
CN1CCN(C(=O)CCCN2C(=O)/C(=C/c3cccc(Br)c3)SC2=S)CC1	none (no result: CHT allo act, CHT inh, ANO1 block)
CCN1C(=NCc2ccccc2)N[C@@H](c2ccccc2)[C@H](C(=O)OC)[C@H]1C	CHT allo act 6.9 | CHT act confirm 12 | HEK293 MP dye inactive
CCC(=O)Nc1c(C#N)c2nc3ccccc3nc2n1C1CCCCC1	none
CC(C)[C@H](CO)N(Cc1cccc(F)c1)c1nc(Nc2cccc(Cl)c2)c2ncn(C(C)C)c2n1	none
Cc1cccc(N2CC(C(=O)NC3CCCCCC3)CC2=O)c1C (stereo unspecified)	none (no result: CHT allo act, CHT inh, ANO1 block)
CCn1c(C)[n+](Cc2ccccc2)c2ccc(C(=O)OC)cc21	CHT allo act 10.3 | CHT act confirm 27.4 | HEK293 MP dye -66.9
CCOC(=O)C1=C(C)NC(C)=C(C(=O)OC)C1c1ccco1 (stereo unspecified)	none
COc1cc2c(cc1OC)C(C)=NCC2	CHT allo act 13.7 | CHT act confirm 60.0 | HEK293 MP dye -67.6
CCOC(=O)c1c(N)n(C2CC(C)(C)NC(C)(C)C2)c2nc3ccccc3nc12	CHT allo act 6.69 | CHT act confirm 57.3 | HEK293 MP dye -71.8
Cc1ccc(/C=C2\SC(=S)N(NS(=O)(=O)c3ccc(C)cc3)C2=O)cc1	none
CC1=C(C(=O)Nc2ccccc2)C(c2ccncc2)C(C#N)=C(SCC(=O)Nc2ccccc2)N1 (stereo unspecified)	none
Cc1cc(N2CC(C)OC(C)C2)nc2ccccc12 (stereo unspecified)	CHT allo act 6.62 | CHT act confirm 27.7 | HEK293 MP dye -54.5
CCOC(=O)C1=C(CSc2nc3c(cc2C#N)CN(C)CC3)OC(N)=C(C#N)C1c1ccc(F)cc1 (stereo unspecified)	none
COc1ccc(Cn2c(SCC#N)nc3ccc(N4CCOCC4)cc3c2=O)cc1	none
COc1ccc(C(=O)NCc2nnc(SCC(=O)Nc3cccc(F)c3)o2)cc1	none
CN1CCN(/N=C/c2nc(-c3ccccc3)n3ccccc23)CC1	none | CHT act confirm 27 | HEK293 MP dye inactive
NC(=O)C1CCN(CCC(=O)Nc2ccc(F)c(F)c2)CC1	none
CN=C(Cc1ccccc1)C1=C(O)CC(C)(C)CC1=O	none
C[C@@H](Oc1ccccc1)c1nnn(Cc2ccccc2)c1-c1c([C@@H](C)Oc2ccccc2)nnn1Cc1ccccc1	none (no result: TMEM16A act)
CC(C)c1onc(C(=O)Nc2ccc3c(c2)OCO3)c1[N+](=O)[O-]	none
